# USP2a inh: USP2a (human) protease inhibition | O75604 | USP2 core, Ub-CHOP2 coupled fluorogenic reporter, 485/531 | 330,000 compounds, 0.01% hits | Potency, µM (titrated, usually from 38.3 µM), actives largely listed as inhibitors
#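 Deubiquitinase activity read as fluorescence (485/531 nm) after Ub-CHOP2 cleavage activates the enterokinase reporter on its substrate; USP2 core 10nM, Ub-CHOP2 and substrate 25nM each, 30min compound preincubation then 60min RT; data normalized to NEM, curves fitted.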
# ClpP mod: qHTS Assay for Activators of ClpP; ATP-dependent Clp protease proteolytic subunit (Bacillus subtilis (strain 168)), P80244; purified B. subtilis ClpP, FRET peptide cleavage, 20 min; Potency, µM (highest dose often 57.5 µM); 340,000 compounds, 1.9% hits; active = well fitted falling curve with a large enough effect; inconclusive = small, poorly fitted or top-dose-only effect; inactive = no such curve, though single readings can be large or run the other way; also: the source files actives as falling curves though it sought activators and does not explain the sign; nearly all actives have a fitted effect of over 65% in size
#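 ClpP 10 microg/mL final, pH 8 Tris/KCl buffer with BSA, glycerol, Tween-20; compound pinned in; FRET-FV substrate; RT 20 min; Ex320/Em430; ΔFRET vs ADEP 5.8 microM, DMSO, no enzyme.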
# MmCpn inh: blocks the Methanococcus maripaludis chaperonin Mm-Cpn | purified Mm-Cpn ATPase, ADP Transcreener TR-FRET | Potency, µM (titrated, usually from 76.9 µM), hits mostly inhibitors | 330,000 compounds, 0.031% hits | AID 504842; also: nearly all actives have a fitted effect of over 80% in size
#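 ATPase turnover read by TR-FRET ADP competition (Eu cryptate antibody/ADP-d2, 665/590 nm): 10uM ATP final, 25nM Mm-CPN final, 30 min 37degC after 10-min compound preincubation, pH 7.4 Tris/KCl/MgCl2/DTT buffer.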
# a7 integrin act: integrin-mediated muscular dystrophy alleviation activation; alpha7betagal myoblasts, beta-gal FDG fluorescence, 48 h; Potency, µM (top dose mostly 38.3 µM), most hits filed as activators; 350,000 compounds, 0.064% hits; also: nearly all actives have a fitted effect of over 60% in size
#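 Alpha7betagal+/- myoblasts (passage 13) were plated 16-24 hr, then exposed to compounds (1:260 dilution of DMSO stock) for 48 hours at 37C. After MPER lysis, β-galactosidase reporter activity was read as FDG fluorescence (ex 480/em 540) after 30 minutes.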
# Eya2 inh: Eya2 (human) phosphatase inhibition; 330,000 compounds, 0.006% hits; O00167; recombinant Eya2, OMFP fluorescence dephosphorylation (OMFP is methylfluorescein phosphate); AID 488837; Potency, µM (series often up to 76.9 µM), actives largely listed as inhibitors
# Target sequence (O00167 whole entry, looked up): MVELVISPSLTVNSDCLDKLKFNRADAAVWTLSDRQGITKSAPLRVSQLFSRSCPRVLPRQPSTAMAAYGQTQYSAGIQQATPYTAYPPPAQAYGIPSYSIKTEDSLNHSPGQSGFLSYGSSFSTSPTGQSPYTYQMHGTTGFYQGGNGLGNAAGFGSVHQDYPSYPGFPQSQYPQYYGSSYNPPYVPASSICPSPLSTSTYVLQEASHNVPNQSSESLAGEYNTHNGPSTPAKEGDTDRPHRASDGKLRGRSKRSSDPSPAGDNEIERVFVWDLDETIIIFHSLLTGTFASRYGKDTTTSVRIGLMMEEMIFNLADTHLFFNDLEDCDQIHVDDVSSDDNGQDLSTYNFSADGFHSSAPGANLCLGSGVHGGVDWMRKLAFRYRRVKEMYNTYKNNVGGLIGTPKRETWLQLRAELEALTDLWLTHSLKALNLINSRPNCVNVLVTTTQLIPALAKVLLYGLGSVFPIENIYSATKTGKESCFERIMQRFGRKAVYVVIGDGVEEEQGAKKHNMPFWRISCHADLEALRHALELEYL
#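 Eya2 (0.2 uM) preincubated 10 min at ambient with compound, then OMFP substrate added at 50 uM; 10 min reaction in 50 mM HEPES pH 7.5, 50 mM NaCl, 5 uM MgCl2, 0.05% BSA, 1 mM DTT. Fluorescence read at Ex 485/Em 525 nm.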
# p53 reactivation: restores transcriptional activity of mutant p53; H1299 p53-A138V BP100-luciferase reporter, luminescence, 24 h; Potency, µM (highest dose often 92.2 µM), most hits filed as activators; 320,000 compounds, 0.063% hits; AID 504706; also: nearly all actives have a fitted effect of over 45% in size
#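 H1299 (p53-null), stable ts p53-A138V + BP100-Luc; 1000 cells/well, Opti-MEM/10% FBS; cpd 4 pt, 1:5; 24 h, 37 deg C, 5% CO2; detection reagent 10 min RT; luminescence.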
# Hits are given with their value; n = inactive; u = inconclusive; x = no result given; ! = not active in a repeat; [ ] = remark or other dose. Many of the other results were omitted from the sample, so hits are more common in it than they were. Unless noted, calls follow the shape of the dose curve; as a rule, active = well fitted curve in the direction sought with a large enough effect; inconclusive = small, poorly fitted or top-dose-only effect, or another doubt; inactive = no such curve, though single readings can be large; an effect the other way counts as inactive or inconclusive.
SMILES,USP2a inh,ClpP mod,MmCpn inh,a7 integrin act,Eya2 inh,p53 reactivation
O=S(=O)(NCc1ccccc1)c1cccs1,n,14µM,n,n,n,n
C(=C\c1nnc(-c2cccs2)o1)/c1ccccc1,n,14µM,n,n,n,n
CN(C)CCCC1(O)c2ccccc2C=Cc2ccccc21,n,28.2µM,n,n,n,n
Cc1cc(C)c2c(n1)nn1c(NCCCN(C)C)cc(C)nc21,n,n,n,n[7.66 µM],n,n
CCC(C)Sc1nc2c(c(=O)[nH]c(=O)n2C)n1CCc1ccccc1 (centres undefined),n,n,n,n,n,n
O=c1nc(-c2ccccc2)cc(-c2ccccc2)[nH]1,n,28µM,n,n,n,n
Cc1c(O)c(CN2CCCC2)cc2c3c(c(=O)oc12)CCC3,u,u,n,n,n,n
C/C(=N\NC(=O)c1ccncc1)c1cc2ccccc2oc1=O,n,n,n,n,n,n
Cc1ccc(C)c(NS(=O)(=O)c2ccc(OCC(=O)N3CCCC3)cc2)c1,n,n,n,n,n,n
COc1cc(NC(=O)c2noc3c2CC(C(C)(C)C)CC3)cc(OC)c1OC (centres undefined),x,n,x,x,x,x
O=Cc1ccc(/C=C2\C=Cc3ccccc32)cc1,x,n,x,x,x,x
COc1ccc(-c2cc(-c3ccccc3)c(C#N)c(SCC(O)CS(=O)(=O)Cc3ccc(Cl)cc3)n2)cc1 (centres undefined),x,n,x,x,x,x
C[C@@H]1C[C@H]2[C@@H]3CCC4=CC(=O)C=C[C@]4(C)[C@@]3(F)C(O)C[C@]2(C)[C@@]1(O)C(=O)CO (some centres undefined),x,n,x,x,x,x
CCN(CC)c1cc2c(cc1F)c(=O)c(S(=O)(=O)c1ccc(OC)cc1)cn2Cc1ccccc1,x,32µM,x,x,x,x
Cc1ccccc1NC(=O)c1ccccc1OCC(=O)Nc1ccc(Br)cc1,x,n,x,x,x,x
COC(=O)c1ccccc1NC(=O)c1ccc(COc2cc(C)cc(C)c2)o1,n,20µM!,n,n,n,n
COc1ccc(N2CC(NC(=O)/C=C\c3ccc4c(c3)OCO4)CC2=O)cc1 (centres undefined),x,28.2µM,x,x,x,x
c1ccc2c(c1)sc[n+]2CCC1CCCCC1,x,n,x,x,x,x
Fc1ccc(-c2ccnn2-c2ccccc2)cc1,n,n,n,4.5µM,n,n
CCN(CCCN(C)C)c1ccc(/C=C/c2ccnc3ccccc23)cc1,x,n,x,x,x,x
Nc1nc(NCc2ccc(Cl)cc2)c2[nH]cnc2n1,x,n,x,x,x,x
COc1cc2ccccc2cc1C(=O)Nc1ccc(N2CCN(C(=O)C(C)C)CC2)cc1,n,n,n,n,n,n
Cc1ccc(Nc2c(-c3ccco3)nc3ccccn23)cc1,n,25.1µM,n,n,n,u
COc1ccc(-n2c(SCC(=O)Nc3ccc(Br)cc3)nc(O)cc2=O)cc1,n,25.1µM,n,n,n,n
CCOC(=O)/C(C#N)=C/c1c(N2CCN(c3ccc(OC)cc3)CC2)nc2c(C)cccn2c1=O,n,31.6µM,n,n,u,n
SMILES,USP2a inh,ClpP mod,MmCpn inh,a7 integrin act,Eya2 inh,p53 reactivation
CCc1cccc(C)c1NC(=O)C1CN(S(=O)(=O)c2ccccc2)CCN1S(=O)(=O)c1ccccc1 (centres undefined),n,25.1µM,n,n,n,n
O=C(C[n+]1cccc2cc(Cl)ccc21)c1ccc(I)cc1,x,n,x,x,x,x
COc1ccccc1NC(=O)CN1CCN(CC(=O)Nc2ccccc2Cl)CC1,n,n,n,n,n,n
COc1ccc(C(=O)C[n+]2cccc3cc(Cl)ccc32)cc1,x,n,x,x,x,x
CC(C)(C)c1ccc(O)c(N=Cc2cccc([N+](=O)[O-])c2)c1,x,n,x,x,x,x
COc1ccc(Nc2nc(N)c3cc(OC)c(OC)cc3n2)cc1,x,n,x,x,x,x
NC(=O)c1nc(-c2ccc(F)c(F)c2)nc2c1[nH]c(=O)n2-c1cccc(Cl)c1,x,n,x,x,x,x
CCCCn1c(O)c(N=Nc2ccccc2O)c2ccccc21,n,n,n,n,n,39.8µM
Cc1nc2ccn(Cc3cccnc3)c(=O)c2cc1C(=O)NCc1ccc(Cl)cc1,x,13µM,x,x,x,x
O=C1c2cccc3cccc(c23)C(=O)N1c1cccnc1,n,16µM,n,n,n,n
COc1cccc(-c2ccc(-c3noc(-c4ccccc4F)n3)c(OC)n2)c1,n,14µM,n,n,n,n

# Screens: PubChem, National Center for Advancing Translational Sciences (NCATS)
